The values that follow come from article PMC4336329 (PLoS ONE, 2015).

Among all 310,000 compounds or so, about 14,000 (4.5%) showed an effect of 50% or more. Effects have a minus sign here. The list comes from a sample in which strong results are over-represented; it also holds similar structures and randomly drawn compounds.
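Further: peak tail current of the secondary pulse compared with the same well before compound.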

human ether-à-go-go-related gene (hERG) potassium channel, sequence (Q12809 whole entry, looked up): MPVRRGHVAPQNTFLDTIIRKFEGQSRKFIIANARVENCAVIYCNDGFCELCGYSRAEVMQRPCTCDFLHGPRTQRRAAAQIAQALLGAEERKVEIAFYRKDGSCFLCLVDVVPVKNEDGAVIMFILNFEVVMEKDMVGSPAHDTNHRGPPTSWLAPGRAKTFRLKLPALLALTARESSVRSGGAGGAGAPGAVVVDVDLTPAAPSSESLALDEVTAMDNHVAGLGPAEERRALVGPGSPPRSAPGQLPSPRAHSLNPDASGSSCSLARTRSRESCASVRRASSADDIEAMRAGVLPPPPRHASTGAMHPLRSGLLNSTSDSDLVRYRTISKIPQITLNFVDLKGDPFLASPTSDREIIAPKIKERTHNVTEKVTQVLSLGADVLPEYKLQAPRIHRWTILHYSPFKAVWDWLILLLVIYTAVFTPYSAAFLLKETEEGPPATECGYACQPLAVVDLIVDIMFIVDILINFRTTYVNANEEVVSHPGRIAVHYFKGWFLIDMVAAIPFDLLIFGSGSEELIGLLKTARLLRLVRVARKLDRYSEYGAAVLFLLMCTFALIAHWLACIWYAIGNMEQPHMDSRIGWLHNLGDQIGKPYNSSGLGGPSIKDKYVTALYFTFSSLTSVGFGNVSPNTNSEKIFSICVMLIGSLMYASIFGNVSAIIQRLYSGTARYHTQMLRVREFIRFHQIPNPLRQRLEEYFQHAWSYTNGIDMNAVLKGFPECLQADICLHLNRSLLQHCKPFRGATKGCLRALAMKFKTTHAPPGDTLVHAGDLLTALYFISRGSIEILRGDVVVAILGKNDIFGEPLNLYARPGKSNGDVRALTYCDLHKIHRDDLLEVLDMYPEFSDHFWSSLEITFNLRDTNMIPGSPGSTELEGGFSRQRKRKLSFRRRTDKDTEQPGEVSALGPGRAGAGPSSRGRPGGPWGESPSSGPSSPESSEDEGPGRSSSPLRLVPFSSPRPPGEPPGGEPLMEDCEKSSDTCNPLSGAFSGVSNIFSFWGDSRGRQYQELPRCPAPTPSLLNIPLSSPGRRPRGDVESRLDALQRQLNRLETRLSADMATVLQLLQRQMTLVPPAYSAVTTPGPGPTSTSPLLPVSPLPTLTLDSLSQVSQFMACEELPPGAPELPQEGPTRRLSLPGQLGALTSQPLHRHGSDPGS

The assay concerns the target human ether-à-go-go-related gene (hERG) potassium channel (human, UniProt Q12809). In words: primary screen, population patch clamp on CHO cells stably expressing hERG; higher = less effect of the substance.
Regarding `CCCN(CCC)Cc1c(C(=O)N/N=C/c2ccsc2)nnn1-c1nonc1N`, the “hERG current change (%, negative = inhibition) at 10uM” value is reported as -14.6%. Take `CN(C)CCCNc1c2ccccc2nc2ccccc12`: the “hERG current change (%, negative = inhibition) at 10uM” value is -28.8%. For `COc1cc2c(c(OC)c1OC)-c1c(cc3c(c1O)OCO3)C[C@@H](C)[C@@H](C)C2`, the “hERG current change (%, negative = inhibition) at 10uM” value was 0.26%.

On to `COc1cc(C2NC(=O)CCC2[N+](=O)[O-])cc(OC)c1OC` (stereo not shown), for which the “hERG current change (%, negative = inhibition) at 10uM” value was 29.6%. As for `Nc1nc(COC(=O)C2CC(=O)N(CCc3ccccc3)C2)nc(Nc2ccccc2)n1` (stereo not shown), the “hERG current change (%, negative = inhibition) at 10uM” value was -52.2%. With `C1CCC(NC2=NCCC2)CC1.Cl`, the “hERG current change (%, negative = inhibition) at 10uM” value is listed as -1.01%. Regarding `Cc1c(C(=O)N2CCN(Cc3ccc4c(c3)OCO4)CC2)sc2ncnc(N3CCN(c4ccccc4)CC3)c12`, the “hERG current change (%, negative = inhibition) at 10uM” value is recorded as 7.82%. Next, `O=C(CN1CCCC1)N1CCCc2c1c(=O)oc1ccc(OCc3ccccc3)cc21`: -65.6%; `CN1CCc2c(sc(NC(=O)Cc3ccccc3)c2C(N)=O)C1.Cl`: -16.2%; `Cc1ccc(/C(O)=C/C(=O)C(=O)NNC(=O)C(O)(c2ccccc2)c2ccccc2)cc1`: 14.5%. For the molecule `CCCc1[nH]n(-c2ccc([N+](=O)[O-])cc2)c(=O)c1C=NCCN1CCNCC1`, the “hERG current change (%, negative = inhibition) at 10uM” value was -47.1%. `O=C(COc1ccc(Br)cc1)Nc1ccc([N+](=O)[O-])cn1`: the “hERG current change (%, negative = inhibition) at 10uM” value is on record as -19.7%. Then `O=C(O)COCC(=O)N1CCCN(c2nccc(C(F)(F)F)n2)CC1`, with 17.7%. For the molecule `COc1cccc(C2CC(c3ccccc3)Nc3nc(N)nn32)c1` (stereo not shown), the “hERG current change (%, negative = inhibition) at 10uM” value is listed as -7.93%.

For `CCOC(=O)c1nn(-c2ccc(C)cc2)c(=O)cc1OCC(=O)Nc1cc(C)ccc1OC`, the “hERG current change (%, negative = inhibition) at 10uM” value was -2.12%. With `NC(=O)CN1CCN(c2ccccc2F)CC1`, the “hERG current change (%, negative = inhibition) at 10uM” value is 4.12%. Then `COc1ccc2c(Cl)c(-c3nnc4n3CCCCC4)sc2c1`, with -51.2%. Then `Cl.O.O=C1Cc2ccccc2Sc2c(OCCN3CCCCC3)cccc21`, with -63.4%. As to `O=C(N/N=C/c1ccc([N+](=O)[O-])s1)c1cccnc1`, the “hERG current change (%, negative = inhibition) at 10uM” value is 5.77%. As to `COc1ccc(NC(=O)CSc2nc3c([nH]c4ccccc43)c(=O)n2C)cc1`, the “hERG current change (%, negative = inhibition) at 10uM” value is recorded as 0.41%. As to `CC(OC(=O)c1ccccc1C(=O)N(C)c1ccccc1)C(=O)Nc1ccccc1[N+](=O)[O-]` (stereo not shown), the “hERG current change (%, negative = inhibition) at 10uM” value is -45.5%. As to `COc1ccc(Cl)cc1NC(=O)CCCNC(=O)c1ccc(Cl)cc1`, the “hERG current change (%, negative = inhibition) at 10uM” value was determined as -4.84%. Regarding `COc1ccc2c(c1)[nH]c1c(=O)n(/N=C/c3ccc(OC)c(COc4ccccn4)c3)cnc12`, the “hERG current change (%, negative = inhibition) at 10uM” value is listed as -9.63%. Consider `CCCn1c(=N)c(S(=O)(=O)c2ccccc2)cc2c(=O)n3cccc(C)c3nc21`, for which the “hERG current change (%, negative = inhibition) at 10uM” value was 0.577%. Next, `COc1ccc2c(c1)c(=O)c(C(=O)c1ccccc1)cn2Cc1ccccc1`: -71.8%; `COc1ccccc1-c1csc(NC(=O)c2cc(-c3cccs3)nc3ccccc23)n1`: 8.88%. In the case of `CCOC(=O)C1CCN(C(=O)Nc2ccc3oc(C)nc3c2)CC1`, the “hERG current change (%, negative = inhibition) at 10uM” value stood at 7.35%. Consider `Cc1ccc(NC(=O)c2ccc(Cl)c(S(=O)(=O)N3CCCCC3)c2)nc1`, for which the “hERG current change (%, negative = inhibition) at 10uM” value was -23.4%.

As for `COc1ccc(OCCCC(=O)NNC(=O)CCN2CCN(c3ccccc3)CC2)cc1`, the “hERG current change (%, negative = inhibition) at 10uM” value was 7.89%. As for `Cn1c(=O)c2cn(-c3ccc4c(c3)OCCO4)cc2n(C)c1=O`, the “hERG current change (%, negative = inhibition) at 10uM” value worked out at 11.3%. Next, `O=C(c1cc(F)ccc1F)C1CCCN(Cc2ccc3nonc3c2)C1` (stereo not shown): -12%. `COc1ccc(-n2c(O)c(/C=N/n3cnnc3)c3ccccc3c2=O)cc1`: the “hERG current change (%, negative = inhibition) at 10uM” value is given as -1.22%. Turning to `COc1ccc(Cl)cc1N(CC(=O)NC1CC1)S(=O)(=O)c1ccc(C)c([N+](=O)[O-])c1`, the “hERG current change (%, negative = inhibition) at 10uM” value was determined as 11.9%. Then `COc1ccc(C2/C(=C(/O)c3ccc(C)cc3)C(=O)C(=O)N2C)cc1` (stereo not shown), with -2.36%; and `Brc1cc(Br)c2ncnc(N3CCCCC3)c2c1`, with -11.8%.

As for `COc1ccc(N2CCN(Cc3nc(N)nc(Nc4ccc(C)c(Cl)c4)n3)CC2)cc1`, the “hERG current change (%, negative = inhibition) at 10uM” value is listed as -63.1%. Consider `O=C(NNC(=O)c1ccccc1OCc1ccccc1Cl)c1csc(N2CCOCC2)n1`, for which the “hERG current change (%, negative = inhibition) at 10uM” value was 31%.

For the molecule `O=C(NCCCN1CCN(c2ccccc2F)CC1)Nc1ccccc1[N+](=O)[O-]`, the “hERG current change (%, negative = inhibition) at 10uM” value is given as -72.1%.

Regarding `CCN(CC)CC(=O)N1c2ccccc2Sc2ccc(Cl)cc21.Cl`, the “hERG current change (%, negative = inhibition) at 10uM” value was determined as -10.3%. Turning to `CCOC(=O)c1cc(-c2ccccc2)nn1CC1CC(c2ccc(Cl)cc2)=NO1` (stereo not shown), the “hERG current change (%, negative = inhibition) at 10uM” value is reported as -16.2%. Regarding `Cc1occc1-c1nnc(SCC(=O)c2ccccc2)n1CC1CCCO1` (stereo not shown), the “hERG current change (%, negative = inhibition) at 10uM” value is -8.58%. Regarding `CC(C)(C)OC(=O)COc1cc(F)ccc1[N+](=O)[O-]`, the “hERG current change (%, negative = inhibition) at 10uM” value is -3.54%. Consider `CCOC(=O)Cc1csc(NC(=O)NC2(C(F)(F)F)Oc3ccccc3O2)n1`, for which the “hERG current change (%, negative = inhibition) at 10uM” value was 5.19%.

With `COc1ccc(CN(CC(=O)NCc2ccco2)C(=O)CNS(=O)(=O)c2ccc(C)cc2)cc1`, the “hERG current change (%, negative = inhibition) at 10uM” value was -63.3%.

On to `Cc1ccc2nc(N(CCCN(C)C)C(=O)c3ccc4c(c3)CCCC4)sc2c1.Cl`, for which the “hERG current change (%, negative = inhibition) at 10uM” value is on record as -71.5%. Consider `CCCOc1ccc(/C(O)=C2/C(=O)C(=O)N(CCCOC)C2c2ccncc2)cc1` (stereo not shown), for which the “hERG current change (%, negative = inhibition) at 10uM” value is given as -53.1%.
